Out of some 63,000 compounds screened, about 1,100 (1.7%) were called active. The sample holds actives, similar compounds and a random draw of the others, so the mix is not that of the screen. Results with a measured potency or affinity are listed apart. A number with no mark means an inactive call.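 The calls were made as follows: active = compounds whose percent cytotoxicity in the single-dose primary screen, scaled between solvent and toxic-drug controls, exceeds 50; inactive = the rest.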

The nature of the assay: cytotoxicity in KRAS-transformed pancreatic duct cells, primary screen, cell-based, fluorescence, HTS (AID 431).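 Also: 0% = DMSO solvent wells and 100% = doxorubicin-treated wells.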 To be noted: HPDE-C7K KRASV12 cells, Alamar Blue viability, 48 h; at 10 µM; stronger effect = higher value. On the technique in general: Alamar Blue is a resazurin reagent that responds to reducing activity.
For `CCOc1ccc(N(CC(=O)NCc2cccs2)S(=O)(=O)c2c(C)noc2C)cc1`, the cytotoxicity is -1.7%. `COc1cc2c(C#N)c(N3CCN(c4ccccc4OC)CC3)nc(N)c2c(N)n1`: the cytotoxicity was 57.2% (active). With `CCSc1nnc(-c2ccc(S(=O)(=O)N3CCOCC3)cc2)n1CC1CCCO1` (stereo not given) the figure was 14%. As for `COc1ccc(-c2nc(CS(=O)CC(=O)NCc3ccco3)c(C)o2)cc1OC` (stereo not given), the cytotoxicity was 1.1%. As to `O=C(Nc1ccc(CN2CCOCC2)cc1)c1cc2ccccc2o1`, the cytotoxicity is 5.8%. Turning to `CC(C)(C)NC(=O)c1ccc2nccnc2c1`, the cytotoxicity is 12.3%. `O=C(O)COc1ccc(Oc2ccccc2)cc1`: the cytotoxicity is 10.4%. Regarding `CCc1nnc(NC(=O)CSc2nc(C)c3c(c2C#N)CCCC3)s1`, the cytotoxicity is 75.3% (active). Regarding `CCOc1ccc(C2CC(=O)c3c([nH]c(C(=O)OC)c3C)C2)cc1OC` (stereo not given), the cytotoxicity was 6.3%. Consider `Cc1cccn2c(=O)c3cc(C(=O)NCCN4CCOCC4)c(=N)n(CCc4ccccc4)c3nc12`, for which the cytotoxicity was 10.9%.

In the case of `Cn1c(=O)c2c(nc(NCCCN3CCOCC3)n2Cc2ccc(Cl)cc2)n(C)c1=O`, the cytotoxicity was -3.3%. Regarding `CC1(C)CC(=O)C(C=Nc2cccnc2)=C(O)C1`, the cytotoxicity is 7.1%. Turning to `CCOC(=O)c1sc(Nc2nc3c(OC)cccc3s2)nc1C`, the cytotoxicity was 79.9% (active). With `CCOC(=O)C1CCN(c2c(NCCN3CCCCC3C)c(=O)c2=O)CC1` (stereo not given) the figure was 2.6%. Consider `CCC1CCCCN1c1nc(-c2ccncc2)nc2ccccc12` (stereo not given), for which the cytotoxicity was -15.6%. For `CNC(=O)C1C2C=CC3(O2)C1C(=O)N(C1CC1)C3C(=O)NCc1ccc(OC)cc1` (stereo not given), the cytotoxicity is 3.6%. With `Cc1cc(NCCOCCO)n2ncc(-c3ccc(Cl)cc3)c2n1`, the cytotoxicity is 75.4% (active). `CC1CN(C(=O)c2cc3cc(Cl)cc(Cl)c3oc2=O)CC(C)O1` (stereo not given): the cytotoxicity is -12.2%. `COc1ccc(-c2nc(SCC(=O)NCc3ccco3)c(-c3ccccc3)[nH]2)cc1OC`: the cytotoxicity was -6.7%.

For `Cn1c(SCC(=O)N2CCN(c3ccccc3)CC2)nnc1-c1cc2ccccc2o1`, the cytotoxicity is 10.4%. As for `Cc1noc(C)c1COC(=O)CCc1nc2ccccc2s1`, the cytotoxicity is -2.7%. As to `CCc1cc(-c2[nH]ncc2-c2ccc3c(c2)OCO3)c(O)cc1O`, the cytotoxicity is 64.9% (active). In the case of `CCCc1c(C(=O)OCC)[nH]c2c1C(=O)CCC2`, the cytotoxicity was 10%. For the compound `CCCCOC(=O)Nc1ccccc1C(N)=O`, the cytotoxicity was -5.7%.

For the compound `Cc1ccc2oc(=O)c3cc(C(=O)N4CCN(C(=O)c5ccco5)CC4)sc3c2c1`, the cytotoxicity was 11%. With `CC(C)n1c(C(=O)OCC(=O)NCc2ccc3c(c2)OCO3)cc2sccc21` the figure was 22.7%. With `COC(=O)c1ccc(C2/C(=C(\O)c3ccc(OC)c(C)c3)C(=O)C(=O)N2c2cc(C)on2)cc1` (stereo not given) the figure was 13.9%.

`COc1ccc(-c2cc(C(=O)O)c3ccccc3n2)c(OC)c1`: the cytotoxicity is -13.5%. For `COc1ccccc1NC(=O)N1CCCC1C(=O)Nc1nnc(C(C)C)s1` (stereo not given), the cytotoxicity is 4.6%. With `CCCc1nc(SCC(=O)N2CCN(c3ccccc3)CC2)c2c(=O)n(C)c(=O)n(C)c2n1`, the cytotoxicity was 0.7%. With `COc1ccc(C2C(C(C)=O)=C(C)N=c3s/c(=C/c4ccc5c(c4)OCO5)c(=O)n32)cc1` (stereo not given) the figure was -10.1%; with `N#Cc1nc(COc2ccc(-c3ccccc3)cc2)oc1NCc1cccnc1`, 83.1% (active); with `CCSc1nnc(NC(=O)c2ccc(C)o2)s1`, -3.8%. With `COc1cc(Cl)c(C)cc1NC(=O)CSc1nc2ccccc2o1` the figure was -5.2%.

Regarding `Cc1cc(O)c(-c2cc(C(=O)Nc3ccc(S(=O)(=O)N4CCOCC4)cc3)[nH]n2)cc1C`, the cytotoxicity is 6.5%. On to `CCC(CC)C1C(C#N)=C(N)Oc2n[nH]c(C)c21` (stereo not given), for which the cytotoxicity is 56.7% (active).

On to `Cc1ccc2nc3sc(C(=O)N4CCOCC4)c(N)c3cc2c1`, for which the cytotoxicity was 5.9%. Take `COc1ccc2nc(C)[nH]c(=O)c2c1`: the cytotoxicity was 0.4%.

For `COC(=O)c1sccc1NC(=O)c1ccc(OC)cc1`, the cytotoxicity was 13.2%. Consider `Cc1c(Cl)cccc1NC(=O)CSCc1cc(=O)[nH][nH]1`, for which the cytotoxicity was -8.5%. For `COc1cc(C2Nc3cccc4cccc(c34)N2)cc(OC)c1OC(C)=O` the value was 83.6% (active); for `COC(=O)c1sccc1NC(=O)c1ccncc1`, 5.9%. With `Nc1nonc1C(=O)NCCNCc1cc(Br)ccc1OCc1ccc(F)cc1` the figure was 54% (active).

As for `COc1cccc(NC(=O)c2ccccc2-c2nc(-c3ccccc3)no2)c1`, the cytotoxicity was 25.4%. Take `Cc1ccc(CNC(=O)CCS(=O)(=O)c2cccc3nonc23)cc1`: the cytotoxicity is -9.3%.

Take `COC(=O)C(C(=O)Nc1cc(C)on1)C1CCCCCC1` (stereo not given): the cytotoxicity was -4.9%. For `COc1c(Br)cc(Br)cc1/C=N/n1c(C)nnc1C`, the cytotoxicity was 11.1%.

On to `CN(C)S(=O)(=O)c1ccc(S(=O)(=O)Nc2ccc3c(c2)oc2ccccc23)cc1`, for which the cytotoxicity is -0.2%. `CCOc1ccccc1-c1nnc(SCC(=O)Nc2ccccc2)o1`: the cytotoxicity was -17.6%. Take `Cc1ccc2c(c1)NC(=O)C(CC(=O)NCCCN1CCCC1=O)O2` (stereo not given): the cytotoxicity was -1%. Consider `C=CC(=C)CC(NC)c1ccccc1` (stereo not given), for which the cytotoxicity is 8.2%. Regarding `COc1cccc(N2CCN(Cc3coc4c(Cl)cc(Cl)cc4c3=O)CC2)c1`, the cytotoxicity was 65% (active). For the compound `COc1cc(NS(=O)(=O)c2ccc(OC)c(C)c2C)c(OC)cc1Cl`, the cytotoxicity is 64.1% (active). Take `N#CC1=C(N)SC(N)=C(C#N)C1c1ccnc2ccccc12`: the cytotoxicity was -13.5%. Take `Nc1ccc2c(c1)-c1ccccc1S(=O)(=O)N2`: the cytotoxicity is 16.8%. For `COc1ccccc1N=c1oc2cc(O)ccc2cc1C(=O)NCC1CCCO1` (stereo not given), the cytotoxicity was 7%. As to `CC(C)C(=O)NC(c1ccco1)c1ccc2cccnc2c1O` (stereo not given), the cytotoxicity is -36.3%. For the compound `CCN(CC)c1ccc2cc(-c3nc4ccccc4n3C)c(=O)oc2c1`, the cytotoxicity is 53.3% (active). As to `Cc1sc(NC(=O)CSc2nnc(COc3ccccc3)n2C)c(C#N)c1C`, the cytotoxicity was 4.2%. For the compound `CN(CCOC(=O)c1ccc2c(c1)OCCO2)Cc1ccccc1`, the cytotoxicity is -8%. For `CC1=CC(C)(C)N2C(=O)C3(C(C#N)=C(N)Oc4cc(C)oc(=O)c43)c3cccc1c32` (stereo not given) the value was -4.3%.

For `CCC(C)(C)n1nnnc1C(c1cc2ccc(OC)cc2[nH]c1=O)N1CCc2ccccc2C1` (stereo not given), the cytotoxicity is 35%. For `COc1cc(C2C(C#N)=C(N)Oc3cc(C)oc(=O)c32)cc2c1OCO2` (stereo not given), the cytotoxicity was -4.3%. For `COc1ccc(OC)c(NC(=O)CNC(=O)Cn2cnc3ccccc3c2=O)c1`, the cytotoxicity is 2.3%. For `COCCn1nnnc1C(c1ccc(OC)cc1OC)N1CCN(c2ccccc2)CC1` (stereo not given), the cytotoxicity is 11.2%.

The values above are taken from PubChem BioAssay AID431 (Sanford-Burnham Center for Chemical Genomics, 2006).
